Test results from article PMC12136788.
Whole data set: some 24,000 sequences, median “enrichment r” near 0.99, cut for the highest 2% near 3.7. This is one part of a sample in which the highest values are shown more often than they occur.

T1: UNK ZnF1-3 (human, UniProt Q9C0B0 31-174)
T1 sequence: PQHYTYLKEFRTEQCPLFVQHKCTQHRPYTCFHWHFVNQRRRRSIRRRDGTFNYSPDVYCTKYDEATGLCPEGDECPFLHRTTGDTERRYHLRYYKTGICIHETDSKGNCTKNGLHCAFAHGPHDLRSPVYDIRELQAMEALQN

B1: 63494515_63562186_783_3pUTR_ENSMUSG00000025964_ENSMUST00000114107|mouse|control|control (ssRNA)
RNA: GGGAGUUCUACAGUCCGACGAUCUAGUGGAUCUCCACGUAGUCAGAAGAUAGCAAACCAUUGUUCAGUGUGAGGUCAAGAAUGAACUUGGAGCCGAAAGCUUCGAUCUGGAAGCUUGCCUGGGCCAGAUGCACAGCCUUAUUGCAACAGAGGAUUGAGCAUCA
B2: chr12:16048344:16048345:+_ENSG00000023734_ENST00000419869|hu_hu|hu_hu_hu_mus_True|68_98 (ssRNA)
RNA: GGGAGUUCUACAGUCCGACGAUCAGAUCGUCCAUAAGUUAUAACCAAAAUCUCUCCUUCAGGAAUAUAUUCCAUACUGCUAACAGACAUAUUAAAAUUCAGAGAUUUCACUUCUGUCAUUGUGGCAUGAUCCCAGAGCCGAACCAACAGAGGAUUGAGCAUCA
B3: chr14:76904501:76904502:+_ENSMUSG00000022010_ENSMUST00000022587|mus_mus|FALSE|FALSE (ssRNA)
RNA: GGGAGUUCUACAGUCCGACGAUCUCCAUCGCCACUGGUCUACACCAUUGGGAUUUCAUGCAAUUGCAGCCAAAUUAAAAAAACAGCCCCGUGGAAAAAAAAGAGAGAGGGCGGGAGGGAGCAAGCUCCAGCAGCCUGGUUCAACAACAGAGGAUUGAGCAUCA
B4: chr3:9848215:9848216:+_ENSG00000241553_ENST00000287613|perfect_dup|FALSE|FALSE (ssRNA)
RNA: GGGAGUUCUACAGUCCGACGAUCCAAUAACGUAUAAUCACUGGGACCAGUCACAGCCACUGGAGGUGGAGGUUUAAAAAAAAAAAAAAAAAAAAAGACAAAAAGGUUACAGUAUCCUACAAGCACAGAGUUUAAGUUUCAAGACAACAGAGGAUUGAGCAUCA
B5: chr3:9848215:9848216:+_ENSG00000241553_ENST00000287613|perfect_dup|FALSE|FALSE (ssRNA)
RNA: GGGAGUUCUACAGUCCGACGAUCAUCACUGGGGCCAGUCACAGCCACUGGAGCUGGAGGUUGGUUUUUUUGUUUGUUUAAAAAAAAAAAAAAAAAGACAAAAAGGUUACAGUCUUCUACAAGCACAGAGUUUAGGUUUCAAGACAACAGAGGAUUGAGCAUCA
B6: chr3:176740097:176740098:-_ENSG00000177565_ENST00000430069|hu_mus|hu_hu_hu_mus_True|78_78 (ssRNA)
RNA: GGGAGUUCUACAGUCCGACGAUCUGUUUUGUAUACCACAAAAGGAGGCACUUUCAGUAUCUGUAAAAGGUGUUUAGUCCUAAAACAUACUCACCUAGAGGAUAACUCAGGAAAACAAUCUGUUACACUCUAAGACCUACUCCACAACAGAGGAUUGAGCAUCA
B7: 25243085_25243205_1728_CDS_ENSMUSG00000059669_ENSMUST00000075954|mouse|control|control (ssRNA)
RNA: GGGAGUUCUACAGUCCGACGAUCUCCUGAGCUCUUUUUUGAUUCGUUGUAUUUUUUUUCAAAAAGUUUCUUUUCAAGUAAGCUCACUUCUUCAUGGAGAGCAGAGGUCUUUAUUCUCAGUAAGAAGGAGAAGAUGUUUAGUAUCAACAGAGGAUUGAGCAUCA
B8: 122244776_122244896_1956_3pUTR_ENSMUSG00000039735_ENSMUST00000162409|mouse|control|control (ssRNA)
RNA: GGGAGUUCUACAGUCCGACGAUCGAAAAAGCACACAUCCUUUACACACACUUAGGCAGGACAGAAAGCAAAAGGCAUCGAUUAAGCUUCCACACCAGCAUCACUUGAACAGUAAGGCGUCAAAGAGUUUCUGGUGGCAGUAUUCAACAGAGGAUUGAGCAUCA

Each binder was assayed against T1, UNK ZnF1-3 (assay: nsRBNS (natural sequence RNA bind-n-seq); RBNS binding buffer (assumed for nsRBNS): 25 mM Tris pH 7.5, 150 mM KCl, 3 mM MgCl2, 0.01% Triton X-100, 500 ug/ml BSA, 20 U/ml SUPERase-In, 4 C; UNK is unkempt and MSI1 is Musashi-1; names of the RNAs are library labels; protein concentration not given here; high values mean tight binding).
In the case of B1, the binding signal is reported as 1.25 enrichment R. With B2 the binding signal was 1.19 enrichment R. In the case of B3, the binding signal is reported as 2.68 enrichment R. B4 was tested, and the binding signal was 9.16 enrichment R. B5 gave a binding signal of 9.16 enrichment R. Binder B6 has a binding signal of 0.869 enrichment R. In the case of B7, the binding signal is reported as 0.743 enrichment R. Work on B8 yielded a binding signal of 1.73 enrichment R.
